Screening results (PubChem)
RORgamma inh = qHTS for inhibitors of ROR gamma transcriptional activity; AID 2551, 2010; actives 5.4% (n = 310,000); Drosophila S2 Gal4-RORgamma UAS-luciferase reporter, 20 h; Potency, µM (top dose mostly 53.6 µM), hits mostly inhibitors; Nuclear receptor ROR-gamma (Mus musculus), P51450; also: nearly all actives have a fitted effect of over 60% in size
Target sequence (P51450 whole entry, looked up, the tested form may be a part): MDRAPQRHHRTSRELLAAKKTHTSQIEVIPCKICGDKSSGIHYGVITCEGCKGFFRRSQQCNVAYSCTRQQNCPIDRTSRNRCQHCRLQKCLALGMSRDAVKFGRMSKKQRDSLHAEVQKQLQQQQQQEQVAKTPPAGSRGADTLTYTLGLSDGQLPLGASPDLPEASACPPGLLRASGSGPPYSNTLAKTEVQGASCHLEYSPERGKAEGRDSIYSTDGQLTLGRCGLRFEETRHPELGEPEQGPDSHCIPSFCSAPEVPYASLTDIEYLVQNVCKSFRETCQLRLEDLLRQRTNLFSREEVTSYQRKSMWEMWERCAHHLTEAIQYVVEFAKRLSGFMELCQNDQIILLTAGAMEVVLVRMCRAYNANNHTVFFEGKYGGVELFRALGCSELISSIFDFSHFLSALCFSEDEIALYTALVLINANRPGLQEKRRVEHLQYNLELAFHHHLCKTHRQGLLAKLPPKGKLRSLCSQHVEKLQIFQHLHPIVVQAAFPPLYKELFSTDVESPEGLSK
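A Gal4/UAS one-hybrid system in insect cells: metallothionein-promoter Gal4–ROR gamma fusion plus Photinus luciferase reporter. Copper sulfate 700 uM final, 20 hr ambient incubation, luminescent detection after 10 min with reagent.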
LDHA block = qHTS assay for inhibitors of human lactate dehydrogenase; L-lactate dehydrogenase A chain (Homo sapiens), P00338; purified LDHA, NADH/diaphorase-resazurin fluorescence; stronger effect = lower value; activity change, % (values are at about 110 or 230 µM); actives 0.15% (n = 480,000); in the data active = activity change below about -30%; inconclusive = mostly about -25% to -30%
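Resorufin fluorescence (ex540/em590), read at 0 and 20 min after diaphorase/resazurin addition, reports the NADH left after a 5 min room-temperature reaction of 2 nM human LDH5 with 0.06 mM NADH and 0.2 mM pyruvate.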
DT40 TDP1 CPT = qHTS for Inhibitors of human tyrosyl-DNA phosphodiesterase 1 (TDP1): qHTS in cells in presence of CPT | Potency, µM (titrated, usually from 46.2 µM), usual class: inhibitors | actives 12% (n = 420,000) | chicken DT40 Tdp1-/-;hTDP1 cells + 20 nM CPT, ATP luminescence, 48 h; also: nearly all actives have a fitted effect of over 55% in size
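Chicken DT40 Tdp1-/- cells stably complemented with human TDP1 were seeded at 400 cells/well in medium containing 20 nM camptothecin, exposed to pin-transferred compounds, and grown at 37 °C for at least 48 hr. Viability was read as ATP luminescence.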
IL-1B inflam inh = qHTS for Inhibitors of Inflammasome Signaling: IL-1-beta AlphaLISA Primary Screen; AID 743279, 2014; THP-1 LPS/ATP IL-1B secretion, AlphaLISA, 16 h; stronger effect = lower value; actives 4.7% (n = 360,000); activity change, % at 57.5 µM; in the data active = activity change below about -50%; inconclusive = mostly about -30% to -49%
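THP-1 cells pretreated 1 hr with compounds (up to 57.5 uM final), then stimulated with LPS (250 ng/mL final) plus ATP (1.25 mM final); secreted IL-1B measured by AlphaLISA after 16 hr, decreased signal indicating inhibition.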
DT40 TDP1 no CPT = qHTS for Inhibitors of human tyrosyl-DNA phosphodiesterase 1 (TDP1): qHTS in cells in absence of CPT | DT40 Tdp1-/- hTDP1 cells, no CPT, ATP luminescence, 48 h | Potency, µM (highest dose often 46.2 µM), most hits filed as inhibitors | actives 15% (n = 420,000) | AID 686978, 2013; also: nearly all actives have a fitted effect of over 55% in size
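Growth of hTDP1-complemented DT40 Tdp1-knockout cells is measured by ATP luminescence after at least 48 hr compound exposure at 37 °C, with DMSO substituting for the 20 nM CPT used in the parallel screen.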
Gal4-VP16 FLuc = VP16 counterscreen qHTS for inhibitors of ROR gamma transcriptional activity | Drosophila S2 Gal4-VP16 UAS-luciferase, luminescence, 20 h | Potency, µM (titrated, usually from 53.6 µM), hits mostly inhibitors | actives 3.5% (n = 310,000) | AID 2546, 2010;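 also: Gal4-VP16 expression switched on by copper sulfate through the metallothionein promoter; nearly all actives have a fitted effect of over 50% in size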
Each line names hits and unclear results; the compound was inactive in the other large screens. Rows were chosen to be rich in hits. Some 18% of all compounds tested hit in one or more screens of this group. Unless noted, calls follow the shape of the dose curve; as a rule, active = well fitted curve in the direction sought with a large enough effect; inconclusive = small, poorly fitted or top-dose-only effect, or another doubt; inactive = no such curve, though single readings can be large; an effect the other way counts as inactive or inconclusive.

CCOc1ccc(C(=O)NCCc2ccccc2)cc1	RORgamma inh 8.91µM, Gal4-VP16 FLuc 8.91µM
Cc1ccc(-n2c(-c3cccnc3)n[nH]c2=S)c(C)c1	RORgamma inh inconclusive, Gal4-VP16 FLuc inconclusive
O=C(COc1ccccc1)Nc1nnc(-c2ccc(Cl)s2)o1	RORgamma inh 13µM, DT40 TDP1 no CPT inconclusive, Gal4-VP16 FLuc 20µM
COc1ccc(CN(C(=O)c2cc(=O)c3cc(Cl)ccc3o2)C2CCS(=O)(=O)C2)cc1 (stereo not drawn)	none (no result: RORgamma inh, DT40 TDP1 CPT, IL-1B inflam inh, DT40 TDP1 no CPT, Gal4-VP16 FLuc)
Cc1cc(/C=C/c2nc3c(ccc4ccccc43)s2)cc(C)c1O	none (no result: RORgamma inh, DT40 TDP1 CPT, IL-1B inflam inh, DT40 TDP1 no CPT, Gal4-VP16 FLuc)
CC(=O)Oc1ccc(/C=N\NC(=O)c2cc3c(ccc4ccccc43)o2)cc1	DT40 TDP1 CPT inconclusive, IL-1B inflam inh inconclusive, DT40 TDP1 no CPT inconclusive
O=C(CSc1nc2ccc([N+](=O)[O-])cc2[nH]1)NC1CCCCC1	DT40 TDP1 CPT inconclusive, DT40 TDP1 no CPT 26µM
COc1ccc2c(Cl)c(C(=O)NCCc3ccc(S(N)(=O)=O)cc3)sc2c1	RORgamma inh inconclusive
Cc1c2c(=O)n(-c3nc4ccccc4s3)nc-2cc(O)n1Cc1ccccc1	DT40 TDP1 CPT 21µM, DT40 TDP1 no CPT 15µM
Cc1ccccc1CN1C[C@@H]2C[C@@H](c3cn[nH]c3-c3ccccc3)N3CCC[C@@]23C1=O	DT40 TDP1 CPT inconclusive, IL-1B inflam inh -63.0, DT40 TDP1 no CPT inconclusive
CN(C(=O)c1ccccc1)c1ccccc1C(=O)NCCc1ccccc1	DT40 TDP1 CPT inconclusive, DT40 TDP1 no CPT inconclusive
Cn1ncc([N+](=O)[O-])c1C(=O)Nc1ccc(-c2nc3ccccc3[nH]2)cc1	RORgamma inh inconclusive, DT40 TDP1 CPT inconclusive, DT40 TDP1 no CPT 18.4µM, Gal4-VP16 FLuc inconclusive
Cc1ccc(Cl)cc1NC(=O)c1sc2nc(-c3ccccc3)cn2c1C	DT40 TDP1 CPT 20.6µM, DT40 TDP1 no CPT 14.6µM (no result: RORgamma inh, IL-1B inflam inh, Gal4-VP16 FLuc)
CCOc1ccc(NC(=O)CSc2nc3ccccc3nc2N2CCOCC2)cc1	DT40 TDP1 CPT 20.6µM, DT40 TDP1 no CPT 13µM
Cc1ccc(C)c(N2CCN(C(=O)c3cnc4c(-c5ccccc5)c(C)nn4c3C)CC2)c1	DT40 TDP1 CPT 26µM, DT40 TDP1 no CPT inconclusive (no result: RORgamma inh, IL-1B inflam inh, Gal4-VP16 FLuc)
CC(Oc1ccc(F)cc1)C(=O)N1CCC(c2nc3ccccc3o2)CC1 (stereo not drawn)	none (no result: RORgamma inh, DT40 TDP1 CPT, IL-1B inflam inh, DT40 TDP1 no CPT, Gal4-VP16 FLuc)
NC(=O)C1CCN(c2ncnc3c(-c4ccccc4)nsc23)CC1	RORgamma inh inconclusive, IL-1B inflam inh inconclusive, Gal4-VP16 FLuc inconclusive
Cc1oc2ccc(O)c(CN3CCOCC3)c2c1C(=O)Nc1cccc(C(F)(F)F)c1	DT40 TDP1 CPT 16.4µM, DT40 TDP1 no CPT inconclusive (no result: RORgamma inh, IL-1B inflam inh, Gal4-VP16 FLuc)
Cc1ccnc(NC(=S)N2CCN(c3ccc(C(F)(F)F)cc3)CC2)c1	none (no result: RORgamma inh, DT40 TDP1 CPT, IL-1B inflam inh, DT40 TDP1 no CPT, Gal4-VP16 FLuc)
O=C(c1cc2ccccc2oc1=O)N(Cc1ccco1)Cc1ccccc1Cl	none (no result: RORgamma inh, DT40 TDP1 CPT, IL-1B inflam inh, DT40 TDP1 no CPT, Gal4-VP16 FLuc)
Cn1cc(C(=O)N2CCN(C(=O)c3cccs3)CC2)c2ccccc21	none (no result: RORgamma inh, DT40 TDP1 CPT, IL-1B inflam inh, DT40 TDP1 no CPT, Gal4-VP16 FLuc)
Cc1nc(NC(=S)Nc2ccccc2)sc1C	RORgamma inh 0.89µM, DT40 TDP1 CPT inconclusive, DT40 TDP1 no CPT inconclusive, Gal4-VP16 FLuc 5µM
Cc1ccc(-c2nc(CSc3nc4ncccc4[nH]3)c(C)o2)cc1	none (no result: RORgamma inh, DT40 TDP1 CPT, IL-1B inflam inh, DT40 TDP1 no CPT, Gal4-VP16 FLuc)
O=c1ccc(/C=C/c2ccccc2)nn1Cc1ccccc1	none
Cc1c(NC(=O)Nc2ccc([N+](=O)[O-])cc2)c(=O)n(-c2ccccc2)n1C	DT40 TDP1 CPT inconclusive, DT40 TDP1 no CPT 20.6µM
COc1ccc(CCn2c(SCCC(C)C)nc3c2c(=O)n(C)c(=O)n3C)cc1	none (no result: RORgamma inh, DT40 TDP1 CPT, IL-1B inflam inh, DT40 TDP1 no CPT, Gal4-VP16 FLuc)
CCCCN1C(=O)C(O)(CC(=O)c2ccc(C(C)(C)C)cc2)c2ccccc21 (stereo not drawn)	DT40 TDP1 CPT 20.6µM, DT40 TDP1 no CPT 14.6µM (no result: RORgamma inh, IL-1B inflam inh, Gal4-VP16 FLuc)
Cc1ccc(CNC(=O)c2ccc(S(=O)(=O)Nc3c(C)n(C)n(-c4ccccc4)c3=O)cc2)cc1	DT40 TDP1 CPT inconclusive, DT40 TDP1 no CPT 20.6µM
